From PubChem BioAssay (Tox21)
Records with an inconclusive call do not appear. The source made the active and inactive calls. Unless noted, the call rests on the fitted dose curve.

Assays:
[1] = qHTS assay to identify small molecule agonists of the sonic hedgehog signaling (Shh) pathway (AID 1259368);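 further: NIH/3T3-derived 3T3Gli1-Luc cells carrying a stable Gli1-driven firefly luciferase reporter; series mostly up to about 92 µM; nearly all actives have a fitted effect of over 15% in size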
Method in brief: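 Hedgehog pathway agonism scored by increased firefly luciferase luminescence in 3T3Gli1-Luc cells treated 24 hr at 37 C; detection used a 30 min room-temperature reagent incubation.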

[2] = qHTS assay to identify small molecule antagonists of the sonic hedgehog signaling (Shh) pathway (AID 1259369); further: nearly all actives have a fitted effect of over 45% in size
Method in brief: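 NIH/3T3 stable Gli1-Luc clone, 2,000 cells/well, 4hr settle; cpd + conditioned medium 24hr; Luc reagent 30min RT; luminescence.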

[3] = target: Estrogen receptor beta (Homo sapiens) (UniProt Q92731); test: qHTS assay to identify small molecule agonists of the estrogen receptor beta (ER-beta) signaling pathway (AID 1259377; active means well fitted activation curve with a large enough effect in the signal ratio in the repeat runs, not every such curve was filed as active; the % refers to the signal ratio)
Sequence of Estrogen receptor beta (Homo sapiens) (Q92731 whole entry, looked up): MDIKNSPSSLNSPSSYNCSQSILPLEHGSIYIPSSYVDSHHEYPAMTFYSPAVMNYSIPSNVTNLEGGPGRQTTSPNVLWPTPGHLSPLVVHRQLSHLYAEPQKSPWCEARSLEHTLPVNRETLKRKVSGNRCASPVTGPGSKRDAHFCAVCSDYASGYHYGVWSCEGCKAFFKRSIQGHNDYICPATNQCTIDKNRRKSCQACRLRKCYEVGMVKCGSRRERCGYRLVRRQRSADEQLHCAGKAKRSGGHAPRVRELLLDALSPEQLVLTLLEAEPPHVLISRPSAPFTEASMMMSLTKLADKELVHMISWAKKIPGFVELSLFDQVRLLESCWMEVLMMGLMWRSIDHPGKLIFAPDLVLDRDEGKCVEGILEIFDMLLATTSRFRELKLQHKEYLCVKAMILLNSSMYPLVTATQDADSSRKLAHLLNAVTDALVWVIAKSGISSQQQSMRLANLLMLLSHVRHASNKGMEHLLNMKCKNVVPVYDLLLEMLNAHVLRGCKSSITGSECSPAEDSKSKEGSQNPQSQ
Method in brief: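 qHTS in ER-beta-UAS-bla HEK293T cells: 6 hr settling, then 16 hr compound at 37C, then LiveBLAzer substrate 2 h at RT before fluorescence reading.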

[4] = target: Estrogen receptor beta (Homo sapiens) (UniProt Q92731); test: qHTS assay to identify small molecule antagonists of the estrogen receptor beta (ER-beta) signaling pathway (AID 1259378; active means well fitted inhibition curve with a large enough effect in the signal ratio in the repeat runs, not every such curve was filed as active; the % refers to the signal ratio)
Method in brief: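 ER-beta-UAS-bla HEK293T cells in 2% charcoal-stripped FBS medium treated with compound plus 1nM final 17-beta-estradiol for 16 hr at 37C. Beta-lactamase reporter read by FRET substrate fluorescence after 2 hours at room temperature.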

[5] = qHTS assay to identify small molecule agonists of the androgen receptor (AR) signaling pathway in the presence of an antagonist - cell viability counter screen (AID 1259379; active means well fitted curve in the direction sought with a large enough effect in the repeat runs; an effect the other way counts as inactive or inconclusive;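 further: MDA-kb2 human breast cancer cells carrying an MMTV luciferase reporter; series mostly up to about 92 µM; nearly all actives have a fitted effect of over 25% in size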)
Method in brief: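 MDA-kb2 viability measured by CellTiter-Fluor fluorescence in the same wells as the luciferase signal; nilutamide 3.0uM final; 15-point compound titration; 16 hr at 37C.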

[6] = qHTS assay to identify small molecule agonists of the estrogen receptor beta (ER-beta) signaling pathway - cell viability counter screen (AID 1259380; active means well fitted curve in the direction sought with a large enough effect in the repeat runs; an effect the other way counts as inactive or inconclusive; further: nearly all actives have a fitted effect of over 30% in size)
Method in brief: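 Measured: luminescence from CellTiter-Glo after 30 min at room temperature, added to wells already read for the LiveBLAzer FRET reporter (2 hr substrate); ER-beta-UAS-bla HEK293T cells had 16 hr compound treatment at 37C, 5% CO2.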

[7] = target: Androgen receptor (Homo sapiens) (UniProt P10275); test: qHTS assay to identify small molecule agonists of the androgen receptor (AR) signaling pathway in the presence of an antagonist (AID 1259381); further: nearly all actives have a fitted effect of over 15% in size
Sequence of Androgen receptor (Homo sapiens) (P10275 whole entry, looked up): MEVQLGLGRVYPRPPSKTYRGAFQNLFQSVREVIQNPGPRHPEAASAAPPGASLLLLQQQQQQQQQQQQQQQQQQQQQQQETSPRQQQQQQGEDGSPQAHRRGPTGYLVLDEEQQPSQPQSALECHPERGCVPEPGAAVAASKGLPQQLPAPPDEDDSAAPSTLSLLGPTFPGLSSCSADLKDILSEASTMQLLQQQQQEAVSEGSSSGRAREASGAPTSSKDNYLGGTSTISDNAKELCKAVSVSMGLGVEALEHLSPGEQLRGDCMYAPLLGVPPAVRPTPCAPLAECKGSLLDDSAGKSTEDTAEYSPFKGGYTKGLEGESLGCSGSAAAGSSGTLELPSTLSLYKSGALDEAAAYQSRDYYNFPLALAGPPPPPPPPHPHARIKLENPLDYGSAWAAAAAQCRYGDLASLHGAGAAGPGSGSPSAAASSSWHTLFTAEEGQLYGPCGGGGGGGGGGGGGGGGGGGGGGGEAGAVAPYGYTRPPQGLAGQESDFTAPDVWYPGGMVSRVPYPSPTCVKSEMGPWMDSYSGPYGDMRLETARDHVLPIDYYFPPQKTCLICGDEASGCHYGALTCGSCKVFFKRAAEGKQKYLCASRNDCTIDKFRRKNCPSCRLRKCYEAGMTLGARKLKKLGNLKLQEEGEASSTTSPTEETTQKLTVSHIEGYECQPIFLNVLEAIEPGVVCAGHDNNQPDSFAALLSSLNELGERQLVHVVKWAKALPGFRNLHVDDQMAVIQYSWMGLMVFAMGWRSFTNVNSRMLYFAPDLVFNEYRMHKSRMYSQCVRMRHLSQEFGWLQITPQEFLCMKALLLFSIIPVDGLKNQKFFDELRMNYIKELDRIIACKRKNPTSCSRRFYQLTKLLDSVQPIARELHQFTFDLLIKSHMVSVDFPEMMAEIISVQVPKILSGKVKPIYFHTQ
Method in brief: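 Luminescent ONE-Glo read, 30min at room temperature, follows 16hr compound exposure (15 concentrations) of MDA-kb2 cells at 37C, 0% CO2, with nilutamide added at 3.0uM final.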

[8] = qHTS assay to identify small molecule antagonists of the estrogen receptor beta (ER-beta) signaling pathway - cell viability counter screen (AID 1259382; active means well fitted curve in the direction sought with a large enough effect in the repeat runs; an effect the other way counts as inactive or inconclusive; further: series mostly up to about 92 µM; nearly all actives have a fitted effect of over 55% in size)
Method in brief: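 Readout: luminescence, CellTiter-Glo, same wells as bla assay. System: ER-beta-UAS-bla GripTite HEK293T, 2% charcoal-stripped FBS. Exposure: compounds plus 1nM 17-beta-estradiol, 16 hr, 37C.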

[9] = qHTS assay to identify small molecule agonists or antagonists of the thyroid stimulating hormone receptor (TSHR) signaling pathway - wild type cell line counter screen (AID 1259384)
Method in brief: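 Wild-type Hek293 cells, 800/well, 18 h at 37C, then compound with Ro20-1724 for 30 min RT. cAMP by HTRF (cAMP-d2/anti-cAMP cryptate), 1 h RT, fluorescence read. 15 concentrations, triplicates.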

[10] = target: Thyrotropin receptor (Homo sapiens) (UniProt P16473); test: qHTS assay to identify small molecule antagonists of the thyroid stimulating hormone receptor (TSHR) signaling pathway (AID 1259385); further: nearly all actives have a fitted effect of over 20% in size
Sequence of Thyrotropin receptor (Homo sapiens) (P16473 whole entry, looked up): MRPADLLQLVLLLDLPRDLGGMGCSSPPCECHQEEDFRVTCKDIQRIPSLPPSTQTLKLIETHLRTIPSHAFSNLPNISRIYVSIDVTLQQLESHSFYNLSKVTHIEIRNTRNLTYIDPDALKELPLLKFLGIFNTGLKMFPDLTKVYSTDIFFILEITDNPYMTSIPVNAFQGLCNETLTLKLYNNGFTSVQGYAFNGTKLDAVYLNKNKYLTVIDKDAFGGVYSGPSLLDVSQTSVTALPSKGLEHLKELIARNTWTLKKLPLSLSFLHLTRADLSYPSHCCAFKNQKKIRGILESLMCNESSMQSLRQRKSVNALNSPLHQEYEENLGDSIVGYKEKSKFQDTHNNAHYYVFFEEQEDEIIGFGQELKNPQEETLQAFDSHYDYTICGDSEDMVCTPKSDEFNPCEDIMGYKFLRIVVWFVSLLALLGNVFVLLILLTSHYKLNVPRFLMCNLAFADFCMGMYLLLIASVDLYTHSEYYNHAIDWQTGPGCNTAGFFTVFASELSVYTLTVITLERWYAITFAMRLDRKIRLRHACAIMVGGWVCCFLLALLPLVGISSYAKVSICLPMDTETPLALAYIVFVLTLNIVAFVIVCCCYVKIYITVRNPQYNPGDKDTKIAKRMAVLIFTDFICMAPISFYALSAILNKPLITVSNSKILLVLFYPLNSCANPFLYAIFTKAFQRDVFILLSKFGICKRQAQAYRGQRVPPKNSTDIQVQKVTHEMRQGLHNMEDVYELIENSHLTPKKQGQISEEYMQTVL
Method in brief: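 TSHR-HEK293 cells (800/well) plated 18 h, then compounds with Ro20-1724 and TSH at 1.5 ng/mL final, 30 min at room temperature. cAMP quantified by HTRF (cAMP-d2/anti-cAMP-cryptate, 1 h); 15 concentrations in triplicate.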

[11] = qHTS assay to identify small molecule agonists of the estrogen receptor alpha (ER-alpha) signaling pathway in the presence of an antagonist - cell viability counter screen (AID 1259386; active means well fitted curve in the direction sought with a large enough effect in the repeat runs; an effect the other way counts as inactive or inconclusive;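 further: series mostly up to about 92 µM; cells exposed to compounds for 22 h at 37 °C before the viability read; nearly all actives have a fitted effect of over 30% in size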)
Method in brief: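 The test measures whether compounds kill ER-alpha reporter cells (VM7Luc4E2) under antagonist co-treatment (ICI-182,780, 10.0nM). Fluorescence from CellTiter-Fluor is read after a 22hr exposure.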

[12] = target: Progesterone receptor (Homo sapiens) (UniProt P06401); test: qHTS assay to identify small molecule agonists of the progesterone receptor (PR) signaling pathway (AID 1346784); further: nearly all actives have a fitted effect of over 30% in size
Sequence of Progesterone receptor (Homo sapiens) (P06401 whole entry, looked up): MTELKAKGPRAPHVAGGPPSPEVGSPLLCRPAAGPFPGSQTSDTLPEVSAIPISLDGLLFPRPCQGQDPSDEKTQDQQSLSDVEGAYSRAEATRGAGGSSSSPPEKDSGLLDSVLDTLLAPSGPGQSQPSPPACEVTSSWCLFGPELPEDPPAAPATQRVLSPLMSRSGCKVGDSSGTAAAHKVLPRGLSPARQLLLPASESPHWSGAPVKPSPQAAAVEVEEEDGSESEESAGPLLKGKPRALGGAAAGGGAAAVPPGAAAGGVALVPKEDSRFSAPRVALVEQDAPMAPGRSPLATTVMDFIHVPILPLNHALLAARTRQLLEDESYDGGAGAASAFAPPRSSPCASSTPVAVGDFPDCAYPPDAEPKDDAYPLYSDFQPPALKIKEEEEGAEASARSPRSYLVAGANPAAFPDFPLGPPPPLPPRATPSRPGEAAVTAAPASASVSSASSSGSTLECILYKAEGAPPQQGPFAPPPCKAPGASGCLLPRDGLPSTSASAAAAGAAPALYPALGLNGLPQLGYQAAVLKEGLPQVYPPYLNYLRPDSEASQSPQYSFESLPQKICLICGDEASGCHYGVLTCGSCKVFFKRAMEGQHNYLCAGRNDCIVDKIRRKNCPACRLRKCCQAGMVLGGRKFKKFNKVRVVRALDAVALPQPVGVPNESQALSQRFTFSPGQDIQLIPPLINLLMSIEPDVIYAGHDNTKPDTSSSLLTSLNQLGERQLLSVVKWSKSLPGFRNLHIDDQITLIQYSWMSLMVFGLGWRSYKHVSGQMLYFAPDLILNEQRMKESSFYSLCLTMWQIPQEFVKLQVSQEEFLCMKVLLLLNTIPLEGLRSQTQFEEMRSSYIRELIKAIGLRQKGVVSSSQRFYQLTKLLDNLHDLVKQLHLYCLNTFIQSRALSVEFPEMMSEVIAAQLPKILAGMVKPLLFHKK
Method in brief: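 Fluorescence from LiveBLAzer B/G FRET substrate cleavage (2 hr, RT) reported PR activation in PR-UAS-bla HEK 293T cells treated 16 hr at 37C/5% CO2 with compounds; medium contained 2% charcoal-stripped FBS.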

[13] = target: Progesterone receptor (Homo sapiens) (UniProt P06401); test: qHTS assay to identify small molecule antagonists of the progesterone receptor (PR) signaling pathway (AID 1346795; active means well fitted inhibition curve with a large enough effect in the signal ratio in the repeat runs, not every such curve was filed as active; the % refers to the signal ratio)
Method in brief: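 Fluorescence intensity measured 2 hr after adding beta-lactamase FRET substrate to PR-UAS-bla HEK293T cells that had been co-treated 16 hr with compound and 1 nM R5020 (final concentration) in 2% charcoal-stripped FBS.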

[14] = qHTS assay to identify small molecule antagonists of the progesterone receptor (PR) signaling pathway - cell viability counter screen (AID 1346798; active means well fitted curve in the direction sought with a large enough effect in the repeat runs; an effect the other way counts as inactive or inconclusive; further: series mostly up to about 92 µM; nearly all actives have a fitted effect of over 50% in size)
Method in brief: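 CellTiter-Glo luminescence; PR-UAS-bla HEK293T, 3,000 cells/well; compound + R5020, 16 hr, 37C/5% CO2; 30 min RT before read.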

[15] = qHTS assay to identify small molecule agonists of the progesterone receptor (PR) signaling pathway - cell viability counter screen (AID 1346799); further: nearly all actives have a fitted effect of over 45% in size
Method in brief: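 In parallel with the beta-lactamase readout, cytotoxicity toward PR-UAS-bla HEK293T cells was measured by CellTiter-Glo luminescence following 16 hr compound incubation in 2% charcoal-stripped FBS medium.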

[16] = qHTS assay to identify small molecule antagonists of the TGF-beta/Smad signaling pathway - cell viability counter screen (AID 1346824; active means well fitted curve in the direction sought with a large enough effect in the repeat runs; an effect the other way counts as inactive or inconclusive; further: nearly all actives have a fitted effect of over 50% in size)
Method in brief: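 SBE-bla HEK 293T cells, incubated overnight, then compound plus 0.25 ng/mL TGF-beta1 (stock added) for 5 hr at 37 C. Viability was read in the same wells by CellTiter-Glo luminescence after 30 min at room temperature.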

[17] = qHTS assay to identify small molecule agonists of the TGF-beta/Smad signaling pathway - cell viability counter screen (AID 1346829; active means well fitted curve in the direction sought with a large enough effect in the repeat runs; an effect the other way counts as inactive or inconclusive; further: top concentration of the series differs between compounds; nearly all actives have a fitted effect of over 45% in size)
Method in brief: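 After overnight seating at 37 C and 5% CO2, reporter cells got compounds for 5 hr and FRET substrate for 2 hr; cell viability then came from CellTiter-Glo luminescence.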

[18] = qHTS assay to identify small molecule agonists of the TGF-beta/Smad signaling pathway (AID 1346859; active means well fitted activation curve with a large enough effect in the signal ratio in the repeat runs, not every such curve was filed as active; the % refers to the signal ratio; further: series mostly up to about 77 µM)
Method in brief: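 After overnight seeding, SBE-bla HEK 293T cells are dosed with compounds in DMSO and kept 5 hr at 37 C, 5% CO2. LiveBLAzer-type FRET substrate is then applied for 2 hr at room temperature.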

[19] = target: Thyrotropin-releasing hormone receptor (Homo sapiens) (UniProt P34981); test: qHTS assay to identify small molecule antagonists of the thyrotropin-releasing hormone receptor (TRHR) signaling pathway (AID 1346877; active means well fitted inhibition curve with a large enough effect in the repeat runs, not every such curve was filed as active; further: series mostly up to about 51 µM)
Sequence of Thyrotropin-releasing hormone receptor (Homo sapiens) (P34981 whole entry, looked up): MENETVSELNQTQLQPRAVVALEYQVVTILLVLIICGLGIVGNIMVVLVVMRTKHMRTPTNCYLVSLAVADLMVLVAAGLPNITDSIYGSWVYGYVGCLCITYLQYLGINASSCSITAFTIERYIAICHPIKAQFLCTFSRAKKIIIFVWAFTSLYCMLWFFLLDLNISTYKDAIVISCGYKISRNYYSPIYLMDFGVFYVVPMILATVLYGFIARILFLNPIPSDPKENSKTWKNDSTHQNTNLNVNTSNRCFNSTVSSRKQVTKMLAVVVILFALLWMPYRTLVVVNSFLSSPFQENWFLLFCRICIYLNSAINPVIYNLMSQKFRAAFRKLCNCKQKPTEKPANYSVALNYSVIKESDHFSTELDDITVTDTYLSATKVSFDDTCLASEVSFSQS
Method in brief: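 Overnight-plated (18 h, 37 °C) HEK293 cells expressing TRHR were dye-loaded 2 h, treated with compound, then stimulated with TRH at 1 nM final. Fluorescence intensity was captured every second for 3 min.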

[20] = target: Estrogen receptor (Homo sapiens) (UniProt P03372); test: qHTS assay to identify small molecule agonists of the estrogen receptor alpha (ER-alpha) signaling pathway in the presence of an antagonist (AID 1259383); further: top concentration of the series differs between compounds; nearly all actives have a fitted effect of over 15% in size
Sequence of Estrogen receptor (Homo sapiens) (P03372 whole entry, looked up): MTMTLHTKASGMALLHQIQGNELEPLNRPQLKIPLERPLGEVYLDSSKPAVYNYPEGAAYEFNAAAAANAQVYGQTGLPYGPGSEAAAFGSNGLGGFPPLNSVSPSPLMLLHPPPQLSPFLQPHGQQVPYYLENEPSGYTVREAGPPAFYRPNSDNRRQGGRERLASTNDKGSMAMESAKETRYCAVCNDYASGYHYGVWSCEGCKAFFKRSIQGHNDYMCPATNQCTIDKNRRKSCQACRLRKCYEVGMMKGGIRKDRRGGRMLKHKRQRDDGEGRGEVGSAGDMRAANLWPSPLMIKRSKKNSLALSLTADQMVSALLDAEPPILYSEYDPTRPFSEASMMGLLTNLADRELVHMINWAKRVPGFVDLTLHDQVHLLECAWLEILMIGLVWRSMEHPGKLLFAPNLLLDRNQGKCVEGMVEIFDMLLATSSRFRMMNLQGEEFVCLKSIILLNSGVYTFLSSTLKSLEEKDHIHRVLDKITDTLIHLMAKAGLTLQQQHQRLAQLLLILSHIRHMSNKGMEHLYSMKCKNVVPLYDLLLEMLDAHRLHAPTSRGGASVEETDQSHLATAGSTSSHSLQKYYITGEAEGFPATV
Method in brief: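 Quantitative HTS confirmation: compounds titrated at 15 concentrations onto estrogen-deprived VM7Luc4E2 cells carrying a four-ERE luciferase construct, with ICI-182,780 present at 10.0nM final. Signal is luminescence after 22hr exposure.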
On the % scale 0 is the no-effect control and ±100 the full control effect.

O=c1[nH]c2ccccc2c(=O)n1CCCl
inactive: Potency [1] | Potency [2] | outcome [3] | Potency [4] | Potency [5] | Potency [6] | Potency [7] | Potency [8] | outcome [9] | Potency [10] | outcome [11] | Potency [12] | Potency [13] | Potency [14] | Potency [15] | outcome [16] | outcome [17] | outcome [18] | outcome [19]

C=CCn1c(=O)n([C@@H]2O[C@H](CO)[C@@H](O)[C@H]2O)c2nc(N)[nH]c(=O)c21
inactive: Potency [1] | Potency [2] | outcome [3] | Potency [4] | Potency [5] | Potency [6] | Potency [7] | Potency [8] | Potency [20] | outcome [9] | Potency [10] | Potency [12] | Potency [13] | Potency [14] | outcome [16] | outcome [17] | outcome [18] | outcome [19]

Fc1ccccc1-c1ccccc1
inactive: Potency [1] | Potency [2] | outcome [3] | Potency [4] | Potency [5] | Potency [6] | Potency [8] | Potency [20] | outcome [9] | Potency [10] | Potency [12] | Potency [14] | Potency [15] | outcome [16] | outcome [17] | outcome [18]

CCCC(C)CO (centres undefined)
inactive: Potency [1] | Potency [2] | outcome [3] | Potency [4] | Potency [5] | Potency [6] | Potency [7] | outcome [9] | Potency [10] | outcome [11] | Potency [12] | Potency [13] | Potency [14] | Potency [15] | outcome [16] | outcome [17] | outcome [18]

CC(C)(C)CC(C)(C)N
inactive: Potency [1] | Potency [2] | outcome [3] | Potency [4] | Potency [5] | Potency [6] | Potency [8] | Potency [20] | outcome [9] | Potency [10] | outcome [11] | Potency [14] | Potency [15] | outcome [16] | outcome [18]

CCCCOCC(C)OCC(C)O (centres undefined)
inactive: Potency [1] | Potency [2] | outcome [3] | Potency [4] | Potency [5] | Potency [6] | Potency [8] | Potency [20] | outcome [11] | Potency [12] | Potency [14] | Potency [15] | outcome [16] | outcome [17] | outcome [18] | outcome [19]

CC1=CC(=O)CCC1
inactive: Potency [1] | Potency [2] | outcome [3] | Potency [4] | Potency [5] | Potency [6] | Potency [8] | outcome [9] | Potency [10] | Potency [12] | Potency [14] | Potency [15] | outcome [16] | outcome [18] | outcome [19]

CN(C)C(=O)Nc1ccccc1
inactive: Potency [1] | Potency [2] | outcome [3] | Potency [4] | Potency [5] | Potency [6] | Potency [8] | Potency [20] | outcome [9] | Potency [10] | Potency [12] | Potency [13] | Potency [14] | Potency [15] | outcome [16] | outcome [18] | outcome [19]

CCC(=O)/C=C/c1ccc(OC)cc1
inactive: Potency [1] | Potency [2] | outcome [3] | Potency [5] | Potency [6] | Potency [20] | outcome [11] | Potency [12] | Potency [14] | outcome [16] | outcome [18] | outcome [19]

CNC(=O)c1c(I)c(NC(=O)CCCCC(=O)Nc2c(I)c(C(=O)O)c(I)c(C(=O)NC)c2I)c(I)c(C(=O)O)c1I
inactive: Potency [1] | Potency [2] | outcome [3] | Potency [5] | Potency [6] | Potency [8] | Potency [20] | outcome [11] | Potency [12] | Potency [14] | Potency [15] | outcome [16] | outcome [18] | outcome [19]

CC(C)[C@H](N)C(=O)OCCOCn1cnc2c(=O)[nH]c(N)nc21
inactive: Potency [1] | Potency [2] | outcome [3] | Potency [5] | Potency [6] | Potency [20] | outcome [9] | Potency [10] | outcome [11] | Potency [12] | Potency [13] | Potency [14] | Potency [15] | outcome [16] | outcome [18] | outcome [19]

CSc1ccc(C=O)cc1
inactive: Potency [1] | Potency [2] | outcome [3] | Potency [5] | Potency [6] | Potency [8] | outcome [9] | Potency [10] | outcome [11] | Potency [12] | Potency [13] | Potency [14] | Potency [15] | outcome [16] | outcome [18]

O=C(O)/C=C/c1ccc(Cn2ccnc2)cc1
inactive: Potency [1] | Potency [2] | outcome [3] | Potency [4] | Potency [5] | Potency [6] | Potency [8] | outcome [11] | Potency [12] | Potency [13] | Potency [14] | Potency [15] | outcome [16] | outcome [17] | outcome [18] | outcome [19]

Cn1ccc2cc3c(cc21)CCN3C(=O)Nc1cccnc1
inactive: activity change [1] 11% [at 18.9 µM, hits give high values] | activity change, negative = inhibition [2] 1.03% [at 19 µM] | activation [3] -2.3% [at 19 µM] | activity change, negative = cytotoxicity [5] 2.26% [at 19 µM] | activity change, negative = cytotoxicity [8] -14.8% [at 19 µM] | activation [20] 12% [at 19 µM] | cAMP activity change [9] -0.339% [at 18.9 µM] | activity change, negative = cytotoxicity [11] -5.2% [at 19 µM] | activation [12] 1.39% [at 19 µM] | activity change, negative = inhibition [13] -0.261% [at 18.9 µM] | activity change, negative = cytotoxicity [14] -18% [at 18.9 µM] | activity change, negative = cytotoxicity [15] 0.965% [at 19 µM] | viability change, negative = cytotoxic [16] 10.7% [at 15.8 µM] | activation [18] 2.76% [at 15.8 µM] | activity, negative = inhibition [19] -16.1% [at 10.5 µM]

Cc1nccn1CC1CCc2c(c3ccccc3n2C)C1=O (centres undefined)
inactive: Potency [1] | Potency [2] | outcome [3] | Potency [5] | Potency [6] | Potency [20] | outcome [9] | Potency [12] | Potency [13] | Potency [14] | outcome [16] | outcome [17] | outcome [18] | outcome [19]

O=Cc1ccccc1[N+](=O)[O-]
inactive: Potency [1] | Potency [2] | outcome [3] | Potency [5] | Potency [6] | Potency [8] | Potency [20] | outcome [9] | Potency [10] | Potency [12] | Potency [14] | outcome [16] | outcome [17] | outcome [18]
